Test results: the supplement of paper PMC10037445
Whole data set: some 2,900 compounds, median “NF-kB SEAP reporter activity, fold change vs agonist alone” near 0.99, cut for the highest 2% near 2.6. Only a selection was taken, and the highest values are over-represented in it overall.

Legend:
RAW-Dual [1] = experiment: NF-kB SEAP reporter activity, fold change vs agonist alone; higher = enhanced NF-kB activity; details: library stock concentration (final ~1000-fold dilution): 10 mM, cytotoxicity flag (confluency mask): not cytotoxic
Summary of the method: (§1)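 RAW-Dual macrophages were seeded in DMEM at 50,000 cells/well in 384-well plates, given 50 nL of library stock by pin tool, and given a PRR agonist 1 h later. Plates were held at 37 °C, 5% CO2 for 20 hours, after which supernatant was read for IRF by QuantiLuc luminescence and for NF-κB by QuantiBlue absorbance at 620 nm. Reporter activity is expressed as fold change over wells that received agonist alone. A well was called cytotoxic when IncuCyte confluency fell below 70% of agonist controls in both mask sets.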

RAW-Dual [2] = experiment: NF-kB SEAP reporter activity, fold change vs agonist alone; cytotoxicity flag (confluency mask): not cytotoxic; higher = enhanced NF-kB activity
Summary of the method: as §1

[3] = agonist: ODN 1826 (TLR9) 0.5 ug/mL
[4] = agonist: Pam2CSK4 (TLR2/6) 0.1 ug/mL
[5] = agonist: Pam3CSK4 (TLR2/1) 0.1 ug/mL

For Cc1ccc(S(=O)(=O)O)cc1.NC(=O)c1cccc2cn(-c3ccc(C4CCCNC4)cc3)nc12 (stereo not drawn), the “NF-kB SEAP reporter activity” value (RAW-Dual [1]; agonist: Imiquimod (TLR7) […]) was 0.663 and the “NF-kB SEAP reporter activity” value (RAW-Dual [1]; agonist: MPLA (TLR4) […]) was 1.04.

Cc1ccc(S(=O)(=O)O)cc1.NC(=O)c1cccc2cn(-c3ccc(C4CCCNC4)cc3)nc12 (stereo not drawn) (library stock concentration (final ~1000-fold dilution): 10 mM) was tested, and the “NF-kB SEAP reporter activity” value (RAW-Dual [2]; agonist: LPS (TLR4) 0.1 ug/mL) was 1.04, the “NF-kB SEAP reporter activity” value (RAW-Dual [2]; [3]) was 0.181 and the “NF-kB SEAP reporter activity” value (RAW-Dual [2]; [4]) was 1.41. The “NF-kB SEAP reporter activity” value (RAW-Dual [2]; [5]) was 1.1.

Cc1nc2ccc(CN(C)c3ccc(C(=O)NC(CCC(=O)O)C(=O)O)s3)cc2c(=O)[nH]1 (stereo not drawn) was tested, and the “NF-kB SEAP reporter activity” value (RAW-Dual [1]; agonist: Imiquimod (TLR7) […]) was 1.78 and the “NF-kB SEAP reporter activity” value (RAW-Dual [1]; agonist: MPLA (TLR4) […]) was 1.45.

For Cc1nc2ccc(CN(C)c3ccc(C(=O)NC(CCC(=O)O)C(=O)O)s3)cc2c(=O)[nH]1 (stereo not drawn) (library stock concentration (final ~1000-fold dilution): 10 mM), the “NF-kB SEAP reporter activity” value (RAW-Dual [2]; agonist: LPS (TLR4) 0.1 ug/mL) was 1.56, the “NF-kB SEAP reporter activity” value (RAW-Dual [2]; [3]) was 1.93 and the “NF-kB SEAP reporter activity” value (RAW-Dual [2]; [4]) was 1.31. For the same compound, the “NF-kB SEAP reporter activity” value (RAW-Dual [2]; [5]) was 1.7.

CNc1ccc([N+](=O)[O-])cc1-n1cnc(-c2ccc(C(F)(F)F)cc2)c1 was tested, and the “NF-kB SEAP reporter activity” value (RAW-Dual [1]; agonist: Imiquimod (TLR7) […]) was 1.24 and the “NF-kB SEAP reporter activity” value (RAW-Dual [1]; agonist: MPLA (TLR4) […]) was 2.01.

CNc1ccc([N+](=O)[O-])cc1-n1cnc(-c2ccc(C(F)(F)F)cc2)c1 (library stock concentration (final ~1000-fold dilution): 10 mM) was tested, and the “NF-kB SEAP reporter activity” value (RAW-Dual [2]; agonist: LPS (TLR4) 0.1 ug/mL) was 4.5, the “NF-kB SEAP reporter activity” value (RAW-Dual [2]; [3]) was 1.91 and the “NF-kB SEAP reporter activity” value (RAW-Dual [2]; [4]) was 0.926. The “NF-kB SEAP reporter activity” value (RAW-Dual [2]; [5]) was 1.08.

In the case of O=C(Cc1ccccc1)Nc1nnc(NC2CCN(c3nnc(NC(=O)Cc4ccccc4)s3)CC2)s1, the “NF-kB SEAP reporter activity” value (RAW-Dual [1]; agonist: Imiquimod (TLR7) […]) is reported as 0.998 and the “NF-kB SEAP reporter activity” value (RAW-Dual [1]; agonist: MPLA (TLR4) […]) is reported as 1.26.

In the case of O=C(Cc1ccccc1)Nc1nnc(NC2CCN(c3nnc(NC(=O)Cc4ccccc4)s3)CC2)s1 (library stock concentration (final ~1000-fold dilution): 10 mM), the “NF-kB SEAP reporter activity” value (RAW-Dual [2]; agonist: LPS (TLR4) 0.1 ug/mL) is reported as 1.41, the “NF-kB SEAP reporter activity” value (RAW-Dual [2]; [3]) is reported as 0.773 and the “NF-kB SEAP reporter activity” value (RAW-Dual [2]; [4]) is reported as 0.514. For the same compound, the “NF-kB SEAP reporter activity” value (RAW-Dual [2]; [5]) was 0.64.

In the case of COc1ccc(C2CC(=O)c3c(O)cc(O)cc3O2)cc1O (stereo not drawn), the “NF-kB SEAP reporter activity” value (RAW-Dual [1]; agonist: Imiquimod (TLR7) […]) is reported as 1.28 and the “NF-kB SEAP reporter activity” value (RAW-Dual [1]; agonist: MPLA (TLR4) […]) is reported as 1.11.

With COc1ccc(C2CC(=O)c3c(O)cc(O)cc3O2)cc1O (stereo not drawn) (library stock concentration (final ~1000-fold dilution): 10 mM) the “NF-kB SEAP reporter activity” value (RAW-Dual [2]; agonist: LPS (TLR4) 0.1 ug/mL) was 1.12, the “NF-kB SEAP reporter activity” value (RAW-Dual [2]; [3]) was 1.2 and the “NF-kB SEAP reporter activity” value (RAW-Dual [2]; [4]) was 1.26. The “NF-kB SEAP reporter activity” value (RAW-Dual [2]; [5]) was 1.33.

With O=C(O)CCN1C(=O)/C(=C2/C(=O)Nc3ccc(Cl)cc32)SC1=S the “NF-kB SEAP reporter activity” value (RAW-Dual [1]; agonist: Imiquimod (TLR7) […]) was 0.954 and the “NF-kB SEAP reporter activity” value (RAW-Dual [1]; agonist: MPLA (TLR4) […]) was 1.18.

O=C(O)CCN1C(=O)/C(=C2/C(=O)Nc3ccc(Cl)cc32)SC1=S (library stock concentration (final ~1000-fold dilution): 10 mM) was tested, and the “NF-kB SEAP reporter activity” value (RAW-Dual [2]; agonist: LPS (TLR4) 0.1 ug/mL) was 1.86, the “NF-kB SEAP reporter activity” value (RAW-Dual [2]; [3]) was 0.841 and the “NF-kB SEAP reporter activity” value (RAW-Dual [2]; [4]) was 1.4. The “NF-kB SEAP reporter activity” value (RAW-Dual [2]; [5]) was 1.57.

With COc1cc(-c2oc3cc(O)cc(O)c3c(=O)c2OC2OC(CO)C(O)C(O)C2OC2OC(C)C(O)C(O)C2O)ccc1O (stereo not drawn) the “NF-kB SEAP reporter activity” value (RAW-Dual [1]; agonist: Imiquimod (TLR7) […]) was 0.928 and the “NF-kB SEAP reporter activity” value (RAW-Dual [1]; agonist: MPLA (TLR4) […]) was 1.05.
